Experimental data: PubChem BioAssay (NCATS)
Inconclusive results are not listed. Active and inactive are the calls of the source. Unless noted, calls come from the whole dose curve; as a rule, active = well fitted curve in the direction sought with a large enough effect; inconclusive = small, poorly fitted or top-dose-only effect, or another doubt; inactive = no such curve, though single readings can be large; an effect the other way counts as inactive or inconclusive.

Key:
[1] = AP1 Signaling Pathway (AID 357; active = well fitted curve in either direction with a large enough effect, not every such curve was filed as active;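 note: ME-180 reporter cells stimulated with EGF at its EC50 level; % is set by controls: 0 for no effect and ±100 for the full control effect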); conditions: ME-180 AP-1-bla reporter, EGF-induced, beta-lactamase ratio, 5 h; at 17.2 µM (top of the series) unless noted
Outline: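 Cells are seeded overnight, exposed to compound titrations and an EC50 level of EGF for 5 hours at 37 °C, then loaded with CCF4 dye for 2.5 hours. Beta-lactamase activity under the AP-1 element is read as a blue/green ratio.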

[2] = Stat Signaling Pathway (AID 446; active = well fitted curve in either direction with a large enough effect, not every such curve was filed as active;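 note: ME-180 cervical cancer cells given 40 pM IL-6 alongside compound; SIE-controlled beta-lactamase reporter measured as 460/530 nm FRET emission ratio; % is set by controls: 0 for no effect and ±100 for the full control effect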); conditions: ME-180 (cervical carcinoma) SIE beta-lactamase reporter, IL-6 stimulated, 5 h; at 17.2 µM (top of the series) unless noted
Outline: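 Overnight-plated ME-180 cells bearing a STAT Inducible Element beta-lactamase reporter; 5 h co-exposure to compound and 40 pM IL-6; values normalized to 300 pM IL-6 and 125 nM JAK inhibitor controls.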

[3] = molecular target: Glucocorticoid receptor (Homo sapiens) (UniProt P04150); experiment: GR-GFP Redistribution (AID 450;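 active = compounds whose dose series gives a full or clear partial fitted curve of increased nuclear translocation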; note: potency is the fitted concentration of half-maximal effect)
[4] = molecular target: Glucocorticoid receptor (Homo sapiens) (UniProt P04150); experiment: GR-EFC Redistribution (AID 451; calls by dose curve; note: potency is the fitted concentration of half-maximal effect); conditions: CHO-K1 GR-EFC translocation, beta-gal luminescence, 2 h
Outline: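 CHO-K1 cells stably expressing nuclear-localized β-gal enzyme acceptor and GR fused C-terminally to the enzyme donor fragment; ligand-driven nuclear translocation restores β-gal by complementation. Compounds titrated up to 46 uM final, 2 h at 37 °C; luminescence read.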

[5] = molecular target: Mitogen-activated protein kinase 10 (Mus musculus) (UniProt Q61831); experiment: JNK3 AlphaScreen Assay (AID 530; active = well fitted curve in either direction with a large enough effect, not every such curve was filed as active;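 note: kinase came from lysate of stimulated human HepG2 cells; signal reports phosphorylation of biotinylated GST-cJun 1-79 at Ser73 with 10 µM ATP; % is set by controls: 0 for no effect and ±100 for the full control effect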)
Outline: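 Biotinylated GST-cJun(1-79) served as substrate for JNK3 in HepG2 lysates stimulated with IL-1beta and TNF-alpha. ATP was 10 uM final, pH 7.6. Ser73 phosphorylation was quantified by AlphaScreen (680 nm excitation).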

[6] = molecular target: 3',5'-cyclic-AMP phosphodiesterase 4B (Homo sapiens) (UniProt Q07343); experiment: qHTS Assay for Inhibitors of PDE-IV (AID 607; active = well fitted activation curve with a large enough effect in the main read-out, with a control signal flat, not every such curve was filed as active; note: % of control where 0% means no effect)
Outline: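 Live HEK293 cells with a modified cyclic nucleotide-gated (CNG) channel report intracellular cAMP via membrane-potential dye fluorescence (ex 535/em 590 nm). Endogenous PDE-IV was targeted. Compounds were tested at up to 22.9 uM final; RO 20-1724 100 uM served as control.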

[7] = molecular target: Cytochrome P450 3A4 (Homo sapiens) (UniProt P08684); experiment: qHTS Assay for Inhibitors and Substrates of Cytochrome P450 3A4 (AID 884); note: % is set by controls: 0 for no effect and ±100 for the full control effect; nearly all actives have a fitted effect of over 50% in size
Outline: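 Luminescent readout of luciferin produced by CYP3A4 (20 nM) dealkylation of Luciferin-PPXE, 25 uM (its KM). NADPH-driven reaction ran 60 min at RT after 10 min compound preincubation; data scaled to 57 uM ketoconazole as 100% inhibition.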

[8] = Confirmation and Secondary Assay for Modulators of Hemoglobin Beta Chain Splicing at IVS2 654 locus (AID 910);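 note: per-well total GFP intensity by laser scanning cytometry after 2-day treatment; % of control where 0% means no effect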
Outline: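 HeLa cells stably carrying EGFP interrupted by mutant beta-globin IVS2-654 intron (CMV-driven) were treated with compound for 2 days at 37C; corrected splicing was scored as total peak GFP intensity per well (488 nm excitation, 500-520 nm emission).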

[9] = Confirmation and Secondary Assay for Modulators of Hemoglobin Beta Chain Splicing at IVS2 705 locus (AID 930);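 note: HeLa cells stably expressing the EGFP-705 splicing reporter; GFP fluorescence per well restored by corrected splicing of the IVS2-705 intron in EGFP; % of control where 0% means no effect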
Outline: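 Fluorescence gain (488 nm laser, 500-520 nm PMT) reflects restored correct splicing of a mutant IVS2-705 intron inside EGFP in stably transfected HeLa cells after 2-day compound treatment.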

[10] = molecular target: Ubiquitin carboxyl-terminal hydrolase 1 (Homo sapiens) (UniProt O94782); experiment: Inhibitors of USP1/UAF1: Pilot qHTS (AID 504865); note: potency is the fitted concentration of half-maximal effect; nearly all actives have a fitted effect of over 35% in size
Outline: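 1nM USP1/UAF1 + cpd, 15 min RT; start w/ Ub-Rho 150nM final; kinetic FL 480/540 nm, 6 reads q60 s. Buffer 50mM HEPES pH 7.8, 0.5mM EDTA, 1mM TCEP, 0.01% Tween-20, 0.1 mg/ml BSA.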

[11] = molecular target: Estrogen receptor (Homo sapiens) (UniProt P03372); experiment: qHTS assay for small molecule agonists of estrogen receptor alpha signaling (AID 588514; calls by dose curve;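 note: 0% = vehicle only and 100% = reference agonist; nearly all actives have a fitted effect of over 70% in size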)
Outline: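 Read-out: CCF4 fluorescence from a beta-lactamase reporter in ER-alpha-UAS-bla HEK 293 cells after 18 hrs of compound exposure at 37 C. Normalized to 20 nM 17-beta-estradiol (100%) and DMSO (0%).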

[12] = molecular target: Androgen receptor (Homo sapiens) (UniProt P10275); experiment: qHTS assay for small molecule antagonists of androgen receptor signaling (AID 588516; active = well fitted curve in the direction sought with a large enough effect in the signal ratio, with a control signal flat, not every such curve was filed as active; the % refers to the signal ratio; note: % is set by controls: 0 for no effect and ±100 for the full control effect)
Outline: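 HEK293 AR-UAS-bla cells, 10% dialyzed FBS medium; cpd titration + R1881 10 nM final, 16 h 37 C; CCF4 2 h RT; FRET ratio; IC50/efficacy via Hill fit.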

[13] = molecular target: Bile acid receptor (Homo sapiens) (UniProt Q96RI1); experiment: qHTS assay for small molecule antagonists of farnesoid X receptor signaling (AID 588526; calls by dose curve; note: % is set by controls: 0 for no effect and ±100 for the full control effect)
Outline: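 Concentration-response titrations were fitted to the Hill equation for half-maximal inhibition and maximal response, with data normalised to 50 uM chenodeoxycholic acid and DMSO control wells. Cells: FXR-UAS-bla HEK293T, dialyzed FBS.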

[14] = molecular target: Glucocorticoid receptor (Homo sapiens) (UniProt P04150); experiment: qHTS assay for small molecule agonists of glucocorticoid receptor signaling (AID 588532; active = well fitted curve in the direction sought with a large enough effect in the signal ratio, with a control signal flat; the % refers to the signal ratio;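 note: 100% = dexamethasone at 0.1 µM and 0% = DMSO only wells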); conditions: HeLa MMTV-bla, beta-lactamase ratio, agonist, 18 h; stronger effect = higher value; percent of dexamethasone control, DMSO zero
Outline: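 Titration series, up to 92 uM, applied to GRE-bla HeLa cells for 18 h at 37 C. Detection by CCF4 FRET substrate after 2 h at RT.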

[15] = qHTS assay for small molecule antagonists of peroxisome proliferator-activated receptor delta signaling (AID 588535; active = well fitted inhibition curve with a large enough effect in the signal ratio, with a control signal flat, not every such curve was filed as active; the % refers to the signal ratio;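 for max response: cells co-treated with a PPAR-delta agonist as stimulator during compound exposure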); conditions: HEK293T PPARd-UAS-bla, beta-lactamase FRET ratio, 18 h; 460 nm channel
Outline: (§1)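 Compounds tested in titration on PPAR-delta-UAS-bla HEK293T cells grown in charcoal/dextran-stripped serum (2%); beta-lactamase activity read via CCF4 emission at 460 and 530 nm.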

[16] = molecular target: Peroxisome proliferator-activated receptor delta (Homo sapiens) (UniProt Q03181); experiment: as above
Outline: as §1

[17] = molecular target: Peroxisome proliferator-activated receptor gamma (Homo sapiens) (UniProt P37231); experiment: qHTS assay for small molecule agonists of peroxisome proliferator-activated receptor gamma signaling (AID 588536; active = well fitted curve in the direction sought with a large enough effect in the signal ratio, with a control signal flat, not every such curve was filed as active; the % refers to the signal ratio;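 note: 0% = DMSO basal wells and 100% = rosiglitazone at 2 µM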)
Outline: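 Using GeneBLAzer HEK293 cells, response was quantified by CCF4 fluorescence and normalized between basal DMSO (0%) and rosiglitazone 2 uM (100%); curves yielded half-maximal stimulation concentration and efficacy.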

[18] = molecular target: Vitamin D3 receptor (Homo sapiens) (UniProt P11473); experiment: qHTS assay for small molecule antagonists of vitamin D receptor signaling (AID 588541; calls by dose curve)
Outline: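 VDR-UAS-bla HEK293T cells (2000/well, 2% charcoal-stripped FBS) were treated with titrated compounds plus 1-alpha,25-dihydroxyvitamin D3 (50 nM or 3 nM final) for 16 h at 37 C. CCF4 beta-lactamase fluorescence was read; Hill fits gave IC50.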

[19] = molecular target: Vitamin D3 receptor (Homo sapiens) (UniProt P11473); experiment: qHTS assay for small molecule agonists of vitamin D receptor signaling (AID 588543; calls by dose curve;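 note: 0% = DMSO basal and 100% = reference agonist control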)
Outline: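 β-lactamase reporter, VDR-UAS-bla HEK293T, agonist mode. Cells plated 5 h at 37 °C, compound titration 16 h at 37 °C, CCF4 dye 2 h RT, ratio 460/530 nm. Hill fit → EC50, efficacy vs 50 nM 1α,25-(OH)2D3.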

[20] = molecular target: Luciferin 4-monooxygenase (Photinus pyralis) (UniProt P08659); experiment: Biochemical firefly luciferase enzyme assay for NPC (AID 624030);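 note: purified P. pyralis luciferase at 10 nM with luciferin and ATP substrate; 0% = DMSO and -100% = full luciferase inhibition by PTC124 control; nearly all actives have a fitted effect of over 70% in size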
Outline: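 Counter-screen for direct inhibition of the luciferase enzyme by approved-drug library compounds, run at 10 nM enzyme in 50 mM Tris acetate (final). Luminescence was read within 5 min of enzyme-buffer addition and normalized to PTC124 versus DMSO (0%).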

[21] = qHTS assay for environmental chemicals that activate the Aryl hydrocarbon Receptor (AhR) signaling pathway (AID 651777); conditions: 1A2-DRE human hepatoma cells, luciferase, 24 h; activation: stronger effect = higher value; note: % of control where 0% means no effect; nearly all actives have a fitted effect of over 15% in size
Outline: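 Reporter gene assay: hepatoma cells with DRE/CYP1A2-luciferase, 24 hr compound incubation at 37 C, 5% CO2, luminescence after One-Glo (30 min, RT).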

[22] = qHTS assay for small molecule agonists of the antioxidant response element (ARE) signaling pathway measured by Nrf2-dependant transcriptional activity - cell viability counter screen (AID 720653; active = well fitted curve in the direction sought with a large enough effect in the repeat runs; an effect the other way counts as inactive or inconclusive; note: % is set by controls: 0 for no effect and ±100 for the full control effect); conditions: ARE-bla HepG2 viability, CellTiter-Glo ATP luminescence, 16 h; max response: stronger effect = lower value
Outline: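 ARE-bla HepG2 cells (2,000/well) rested 5 hrs at 37C/5% CO2, then exposed to compounds in DMSO for 16 hrs. Viability was read in the same wells as intracellular ATP by luminescence, 30 min at room temperature after reagent addition.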

[23] = qHTS assay for cell viability of HEK293 cells (AID 743288); conditions: ATP luminescence (CellTiter-Glo), 18 h; max response: stronger effect = lower value; note: % is set by controls: 0 for no effect and ±100 for the full control effect; nearly all actives have a fitted effect of over 50% in size
Outline: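 ATP luminescence (CellTiter-Glo) reports metabolically competent cell number after parental HEK293 cells, 2,000/well, were treated with DMSO-dissolved compounds for 18 h at 37 C; reagent incubation 30 min, room temperature.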

[24] = qHTS assay for cell viability of the p53RE-bla HCT-116 cell line (AID 743292); note: % is set by controls: 0 for no effect and ±100 for the full control effect; nearly all actives have a fitted effect of over 55% in size
Outline: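 ATP-based luminescence, 16 h compound exposure at 37 C, p53RE-bla HCT-116 cells at 4,000/well.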

[25] = molecular target: Nuclear receptor subfamily 1 group I member 2 (Rattus norvegicus) (UniProt Q9R1A7); experiment: qHTS assay for small molecule activators of the rat pregnane X receptor (rPXR) signaling pathway (AID 651751; call rule not given here; note: 0% is about no effect); conditions: rPXR reporter cells, luciferase (One-Glo), 24 h
[26] = qHTS assay for small molecule activators of the human pregnane X receptor (PXR) signaling pathway (AID 720659; call rule not given here; note: 0% is about no effect)

Chain of Glucocorticoid receptor (Homo sapiens) (P04150 whole entry, looked up, the tested form may be a part): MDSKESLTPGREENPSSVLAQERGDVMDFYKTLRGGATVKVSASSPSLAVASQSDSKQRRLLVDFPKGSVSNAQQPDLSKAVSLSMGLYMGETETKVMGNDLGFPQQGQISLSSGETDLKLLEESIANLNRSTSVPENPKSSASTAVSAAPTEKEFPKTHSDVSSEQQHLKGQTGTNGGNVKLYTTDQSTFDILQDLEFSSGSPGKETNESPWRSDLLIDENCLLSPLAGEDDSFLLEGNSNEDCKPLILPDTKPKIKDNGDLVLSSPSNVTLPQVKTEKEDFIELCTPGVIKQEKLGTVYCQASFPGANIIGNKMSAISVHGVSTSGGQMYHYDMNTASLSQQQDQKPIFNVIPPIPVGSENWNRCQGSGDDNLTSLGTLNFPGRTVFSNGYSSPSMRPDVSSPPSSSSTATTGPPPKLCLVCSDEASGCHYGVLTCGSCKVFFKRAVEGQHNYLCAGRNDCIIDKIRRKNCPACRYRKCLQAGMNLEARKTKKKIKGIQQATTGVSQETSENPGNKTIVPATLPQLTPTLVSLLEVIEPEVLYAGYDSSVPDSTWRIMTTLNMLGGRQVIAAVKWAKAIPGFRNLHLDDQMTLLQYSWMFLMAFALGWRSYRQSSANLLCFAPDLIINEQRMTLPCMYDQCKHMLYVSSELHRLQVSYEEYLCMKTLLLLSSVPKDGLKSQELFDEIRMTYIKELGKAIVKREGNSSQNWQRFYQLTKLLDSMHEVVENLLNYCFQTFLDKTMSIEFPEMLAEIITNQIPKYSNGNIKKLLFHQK
Chain of Ubiquitin carboxyl-terminal hydrolase 1 (Homo sapiens) (O94782 whole entry, looked up): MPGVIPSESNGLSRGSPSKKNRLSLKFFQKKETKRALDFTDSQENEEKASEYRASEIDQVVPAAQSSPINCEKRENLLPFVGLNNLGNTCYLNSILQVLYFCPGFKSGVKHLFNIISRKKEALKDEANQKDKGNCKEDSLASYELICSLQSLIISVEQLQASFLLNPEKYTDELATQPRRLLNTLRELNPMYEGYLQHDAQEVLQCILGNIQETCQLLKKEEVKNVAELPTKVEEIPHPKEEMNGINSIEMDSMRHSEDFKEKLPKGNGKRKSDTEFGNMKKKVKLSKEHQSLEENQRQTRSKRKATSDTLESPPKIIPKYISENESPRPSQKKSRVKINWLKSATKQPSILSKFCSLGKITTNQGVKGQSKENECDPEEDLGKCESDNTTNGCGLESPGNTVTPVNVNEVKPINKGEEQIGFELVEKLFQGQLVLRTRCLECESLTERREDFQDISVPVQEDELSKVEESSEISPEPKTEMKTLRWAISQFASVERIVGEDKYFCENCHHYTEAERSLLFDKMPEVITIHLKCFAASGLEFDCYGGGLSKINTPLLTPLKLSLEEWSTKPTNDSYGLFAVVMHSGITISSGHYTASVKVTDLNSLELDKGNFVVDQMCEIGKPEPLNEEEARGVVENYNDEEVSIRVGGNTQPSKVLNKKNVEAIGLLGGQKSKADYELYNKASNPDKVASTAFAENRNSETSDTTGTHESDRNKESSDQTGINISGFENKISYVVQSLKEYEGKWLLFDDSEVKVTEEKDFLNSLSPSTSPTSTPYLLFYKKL
Chain of Vitamin D3 receptor (Homo sapiens) (P11473 whole entry, looked up): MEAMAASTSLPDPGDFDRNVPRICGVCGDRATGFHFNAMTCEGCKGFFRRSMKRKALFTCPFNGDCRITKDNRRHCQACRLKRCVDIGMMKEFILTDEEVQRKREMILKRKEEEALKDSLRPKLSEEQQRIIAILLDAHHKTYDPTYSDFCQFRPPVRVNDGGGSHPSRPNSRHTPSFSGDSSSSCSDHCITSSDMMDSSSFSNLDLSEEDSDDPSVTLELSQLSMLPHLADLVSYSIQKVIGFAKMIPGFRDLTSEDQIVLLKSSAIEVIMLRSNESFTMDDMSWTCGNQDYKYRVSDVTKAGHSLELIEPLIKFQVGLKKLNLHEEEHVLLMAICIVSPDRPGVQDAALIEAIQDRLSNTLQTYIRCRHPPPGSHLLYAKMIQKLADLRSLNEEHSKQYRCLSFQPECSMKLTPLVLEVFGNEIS
Chain of Nuclear receptor subfamily 1 group I member 2 (Rattus norvegicus) (Q9R1A7 whole entry, looked up): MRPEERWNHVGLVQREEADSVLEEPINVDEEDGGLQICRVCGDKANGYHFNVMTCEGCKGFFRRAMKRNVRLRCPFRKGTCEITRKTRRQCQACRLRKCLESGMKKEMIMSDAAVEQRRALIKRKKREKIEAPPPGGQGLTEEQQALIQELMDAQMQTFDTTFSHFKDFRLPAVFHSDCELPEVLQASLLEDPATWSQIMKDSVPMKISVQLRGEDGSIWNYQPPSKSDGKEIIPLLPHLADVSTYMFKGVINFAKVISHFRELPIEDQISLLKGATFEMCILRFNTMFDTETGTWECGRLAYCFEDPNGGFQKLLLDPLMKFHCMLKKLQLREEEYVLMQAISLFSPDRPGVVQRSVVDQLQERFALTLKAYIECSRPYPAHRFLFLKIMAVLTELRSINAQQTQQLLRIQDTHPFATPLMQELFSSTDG
Chain of Bile acid receptor (Homo sapiens) (Q96RI1 whole entry, looked up): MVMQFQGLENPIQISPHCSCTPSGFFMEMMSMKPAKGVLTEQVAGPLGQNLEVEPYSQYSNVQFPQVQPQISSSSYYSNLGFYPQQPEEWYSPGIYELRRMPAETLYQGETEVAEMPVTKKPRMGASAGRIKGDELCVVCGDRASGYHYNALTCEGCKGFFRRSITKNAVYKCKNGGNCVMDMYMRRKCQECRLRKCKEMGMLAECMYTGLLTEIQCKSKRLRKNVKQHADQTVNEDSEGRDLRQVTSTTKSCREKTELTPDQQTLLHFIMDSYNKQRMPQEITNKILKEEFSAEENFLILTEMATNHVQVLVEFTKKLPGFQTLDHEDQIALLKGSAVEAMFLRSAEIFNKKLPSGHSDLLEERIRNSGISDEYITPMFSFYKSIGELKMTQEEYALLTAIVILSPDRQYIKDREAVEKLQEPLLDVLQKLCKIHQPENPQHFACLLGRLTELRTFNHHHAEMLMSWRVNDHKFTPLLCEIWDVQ
Chain of 3',5'-cyclic-AMP phosphodiesterase 4B (Homo sapiens) (Q07343 whole entry, looked up): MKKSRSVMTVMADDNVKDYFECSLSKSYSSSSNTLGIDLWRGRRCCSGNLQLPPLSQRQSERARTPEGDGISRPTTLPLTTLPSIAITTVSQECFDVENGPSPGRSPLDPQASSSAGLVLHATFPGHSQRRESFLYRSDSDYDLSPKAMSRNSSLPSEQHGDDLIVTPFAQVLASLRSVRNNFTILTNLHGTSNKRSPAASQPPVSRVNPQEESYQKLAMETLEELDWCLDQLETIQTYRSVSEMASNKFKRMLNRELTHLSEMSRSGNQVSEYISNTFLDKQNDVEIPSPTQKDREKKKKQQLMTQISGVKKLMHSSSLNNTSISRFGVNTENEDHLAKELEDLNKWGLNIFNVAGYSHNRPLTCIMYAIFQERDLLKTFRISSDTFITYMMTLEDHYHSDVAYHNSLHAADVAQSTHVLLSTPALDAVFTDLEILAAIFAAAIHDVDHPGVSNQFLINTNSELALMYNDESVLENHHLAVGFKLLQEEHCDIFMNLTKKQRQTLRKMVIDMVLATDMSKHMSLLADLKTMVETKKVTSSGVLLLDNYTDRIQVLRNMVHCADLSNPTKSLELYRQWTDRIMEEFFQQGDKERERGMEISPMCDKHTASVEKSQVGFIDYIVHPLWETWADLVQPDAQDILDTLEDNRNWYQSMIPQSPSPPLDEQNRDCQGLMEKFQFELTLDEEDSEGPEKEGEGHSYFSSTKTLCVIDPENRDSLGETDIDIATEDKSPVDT
Chain of Luciferin 4-monooxygenase (Photinus pyralis) (P08659 whole entry, looked up): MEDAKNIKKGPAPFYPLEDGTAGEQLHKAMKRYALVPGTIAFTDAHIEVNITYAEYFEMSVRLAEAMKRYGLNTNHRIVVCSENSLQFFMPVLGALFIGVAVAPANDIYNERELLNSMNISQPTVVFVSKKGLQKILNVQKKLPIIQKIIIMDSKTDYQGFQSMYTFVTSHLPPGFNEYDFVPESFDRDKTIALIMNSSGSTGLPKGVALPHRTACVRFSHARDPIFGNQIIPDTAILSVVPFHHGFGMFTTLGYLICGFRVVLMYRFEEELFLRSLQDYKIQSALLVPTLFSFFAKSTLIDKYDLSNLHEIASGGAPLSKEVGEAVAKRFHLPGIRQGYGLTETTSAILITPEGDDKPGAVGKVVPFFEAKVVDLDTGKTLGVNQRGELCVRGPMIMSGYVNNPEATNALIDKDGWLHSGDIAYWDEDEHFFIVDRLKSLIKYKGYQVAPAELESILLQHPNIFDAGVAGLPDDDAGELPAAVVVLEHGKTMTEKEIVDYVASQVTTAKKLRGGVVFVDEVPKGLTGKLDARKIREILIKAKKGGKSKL
Chain of Peroxisome proliferator-activated receptor delta (Homo sapiens) (Q03181 whole entry, looked up): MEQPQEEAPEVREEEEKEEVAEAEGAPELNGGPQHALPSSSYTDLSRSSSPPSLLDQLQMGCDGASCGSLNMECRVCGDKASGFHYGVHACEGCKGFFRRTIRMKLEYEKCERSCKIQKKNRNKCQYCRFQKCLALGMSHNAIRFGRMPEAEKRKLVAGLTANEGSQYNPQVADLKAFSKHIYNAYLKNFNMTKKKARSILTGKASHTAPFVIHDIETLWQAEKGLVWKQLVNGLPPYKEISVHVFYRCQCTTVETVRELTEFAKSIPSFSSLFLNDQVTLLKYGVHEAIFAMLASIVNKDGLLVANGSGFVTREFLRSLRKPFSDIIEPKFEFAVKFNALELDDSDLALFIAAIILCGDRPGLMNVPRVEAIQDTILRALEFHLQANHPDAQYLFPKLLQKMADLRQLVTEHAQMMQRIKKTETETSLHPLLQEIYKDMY

Cc1cc(C(C)(C)CC(C)(C)C)ccc1OCCOCC[N+](C)(C)Cc1ccccc1
active: Potency [10] 35.5 µM
inactive: activity change, negative = inhibition [1] 18.1% | activity, negative = inhibition [2] 4.17% | Potency [3] > 20.6 µM | Potency [4] > 20.6 µM | Potency [5] | Potency [6] | Potency [7] | Potency [8] | Potency [9] | outcome [11] | outcome [12] | Potency [13] | activation [14] -7.21% | outcome [16] | outcome [17] | Potency [18] | outcome [19] | Potency [20] | activation [21] 0.146% | max response [22] -8.26% | max response [23] -29.5% | Potency [24] | max response [25] -12.4% | outcome [26]
14.2%: max response [15]
